A selection: hits, their analogues and other compounds. The true share with any hit is near 3%.
pPAFAH FP inh = inhibitors of human plasma PAF acetylhydrolase (pPAFAH); recombinant pPAFAH, FP-rhodamine probe fluorescence polarization; inhibition, % at 3.39 µM; 330,000 compounds, 1.5% hits;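 active = inhibition above the mean inhibition across the screen plus 3 SD, cut at about 25% in these data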;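 note: inhibitors block binding of the rhodamine activity-based probe so polarization drops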
Fh CTSL1 inh = counter-screen for PFM18AAP inhibitors: inhibitors of F. hepatica cathepsin L1; recombinant F. hepatica cathepsin L1, Z-Leu-Arg-MCA fluorescence; inhibition, % at 5.96 µM; 300,000 compounds, 0.49% hits; AID 1906;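 active = inhibition above the mean of all tested compounds plus 3 SD, set per screening campaign, cut at about 17% in these data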
PP5 inh = PP5 (human) phosphatase inhibition; P53041; purified PP5c, OMFP substrate fluorescence; inhibition, % at 6.7 µM; 320,000 compounds, 0.18% hits; AID 1987;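 active = inhibition above the campaign's mean inhibition across all tested compounds plus 3 SD, cut at about 9.5% in these data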
Target sequence (P53041 whole entry, looked up): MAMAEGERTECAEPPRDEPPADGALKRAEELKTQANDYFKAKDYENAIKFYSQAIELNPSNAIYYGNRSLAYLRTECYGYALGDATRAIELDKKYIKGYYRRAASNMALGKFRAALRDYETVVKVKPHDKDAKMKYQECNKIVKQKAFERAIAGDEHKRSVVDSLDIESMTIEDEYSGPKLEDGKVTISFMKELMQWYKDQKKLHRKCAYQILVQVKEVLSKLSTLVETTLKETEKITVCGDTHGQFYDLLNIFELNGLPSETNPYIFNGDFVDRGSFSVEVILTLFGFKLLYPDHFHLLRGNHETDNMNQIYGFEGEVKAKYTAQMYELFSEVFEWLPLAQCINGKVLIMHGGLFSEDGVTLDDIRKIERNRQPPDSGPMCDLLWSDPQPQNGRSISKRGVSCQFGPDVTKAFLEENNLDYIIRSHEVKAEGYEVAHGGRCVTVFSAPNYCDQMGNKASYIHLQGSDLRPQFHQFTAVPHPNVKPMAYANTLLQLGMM
PAFAH2 FP inh = PAFAH2 (human) inhibition. recombinant PAFAH2, FP-rhodamine activity probe, fluorescence polarization. Q99487. inhibition, % at 3.39 µM. 340,000 compounds, 0.99% hits;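 active = inhibition above the mean over all tested compounds plus 3 SD, cut at about 30% in these data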;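 note: inhibitors block probe labeling of enzyme so polarization drops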
PAFAH1B2 FP inh = PAFAH1B2 (human) inhibition | P68402 | inhibition, % at 3.39 µM | 340,000 compounds, 1.2% hits | recombinant PAFAH1B2, FP-rhodamine activity probe, fluorescence polarization;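 active = inhibition above the mean of all tested compounds plus 3 SD, cut at about 24% in these data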
PAFAH1B3 FP inh = blocks human PAF acetylhydrolase 1B catalytic subunit 3. Q15102. recombinant PAFAH1B3, FP-rhodamine probe, fluorescence polarization. inhibition, % at 3.39 µM. 340,000 compounds, 0.28% hits. AID 492972;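 active = inhibition above the screen-wide average of all tested compounds plus 3 SD, cut at about 25% in these data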
Large screens that a line does not name were inactive.

CCOc1ccc(S(=O)(=O)N2CCCCC2)cc1NC(=O)CN1C(=O)NC(C)(c2ccc(C)cc2)C1=O (configuration not stated)	pPAFAH FP inh 27
COC(=O)c1ccc(C(=O)OC)c(NC(=O)COC(=O)CCOc2ccc(C)cc2)c1	none
C=CCNC(=S)N1CCN(Cc2ccc3c(c2)OCO3)CC1	none
COc1ccnc(N2CCN(c3ccc(Cl)cc3)CC2)c1C#N	PAFAH1B2 FP inh 24.2
CCCCC(=O)NC(c1ccc(Cl)cc1)c1ccc2cccnc2c1O (configuration not stated)	none
CC(/C=C1\SC(=S)N(NS(=O)(=O)c2ccc(C)cc2)C1=O)=C\c1ccccc1	PAFAH1B2 FP inh 28
CCC(C)C(NC(=O)OCc1ccccc1)C(=O)OCN1C(=O)c2ccccc2C1=O (configuration not stated)	pPAFAH FP inh 32.7
O=C(CSc1nccn1-c1ccc(Cl)cc1)N1CCCc2ccccc21	PAFAH1B2 FP inh 25.4
Cc1ccc(NC(=O)CCC(=O)c2cccs2)c(O)c1	none
O=C(c1ccc(S(=O)(=O)Nc2ccccc2F)cc1)N1CCN(c2ccccc2O)CC1	none
COc1ccc(N2CCN(c3ncnc4scc(-c5ccc(C)cc5)c34)CC2)cc1	none
O=C(N/N=C/c1cc([N+](=O)[O-])ccc1O)Nc1ccccc1	PAFAH1B2 FP inh 31.6
O=C1CSC(=S)N1N=Cc1ccc2c(c1)OCO2	none (no result: pPAFAH FP inh, Fh CTSL1 inh, PP5 inh)
Fc1ccc(-c2nc(-c3cccs3)[nH]c2-c2ccc(F)cc2)cc1	none
CN(C)S(=O)(=O)NC(=O)C1=C(N2CCCC2)COC1=O	none (no result: Fh CTSL1 inh, PP5 inh)
O=C(CNC(=O)c1ccc(Cl)cc1Cl)OCC(=O)N1CCN(c2ccccc2)CC1	none (no result: pPAFAH FP inh, Fh CTSL1 inh, PP5 inh)
CN(C)c1ccc(N2C(=O)CC(c3ccccc3)CC2=O)cc1	none
Cc1c(CCC(=O)O)c(=O)oc2cc(OCc3ccccc3Br)ccc12	pPAFAH FP inh 33
CSCCC(NS(=O)(=O)c1ccc(Cl)cc1)C(=O)OCc1c(Cl)cccc1Cl (configuration not stated)	PAFAH1B2 FP inh 27
COc1ccccc1CNC(=O)COc1cc2c(c3oc(=O)cc(C)c13)CCC(C)(C)O2	PAFAH1B2 FP inh 26.7
CNc1nc(NCCOC23CC4CC(CC(C4)C2)C3)nc(OCC(F)(F)F)n1	PAFAH1B2 FP inh 31
CCCCC(=O)NC(c1ccc(N(CC)CC)cc1)c1ccc2cccnc2c1O (configuration not stated)	pPAFAH FP inh 26.0
O=C1OC[C@H]2CCCN2C(=O)[C@@H](CC(=O)N(CCO)Cc2ccccc2)C/C=C\C[C@@H]1Cc1ccc(F)cc1	PAFAH1B2 FP inh 30.9 (no result: Fh CTSL1 inh, PP5 inh)
OCCNC(=S)Nc1ccc2nsnc2c1	Fh CTSL1 inh 112.0
Cc1cc(=O)oc2c3c(cc(OCC(=O)NCc4cccnc4)c12)OC(C)(C)CC3	none
COc1ccc(NC(=S)N(CCN(C)C)C(C)c2ccco2)cc1Cl (configuration not stated)	none
O=C(O)c1cccc2c1C(=O)c1ccccc1C2=O	none
CC(=O)Nc1ccc(C(=O)NCC2(N3CCCCC3)CCCCC2)cc1	Fh CTSL1 inh 20.6
O=C(O)c1cc2cc(Cl)cc(Cl)c2oc1=O	pPAFAH FP inh 27
O=C(COc1ccccc1)N1CCN(S(=O)(=O)c2cccs2)CC1	Fh CTSL1 inh 19
C/C=C/C(=O)OCC(=O)Nc1cccc(S(=O)(=O)NC2=NCCCCC2)c1	none
CC(=O)N1CCOc2ccc(S(=O)(=O)NCCc3ccc(C)cc3)cc21	PAFAH1B2 FP inh 32.3
CCCCCOCC1CC(C/C(C)=N/NC(N)=S)C(=O)O1 (configuration not stated)	Fh CTSL1 inh 18
CC(=O)N1CC(C(=O)Nc2ccc3c(c2)OCO3)Oc2ccccc21 (configuration not stated)	none (no result: Fh CTSL1 inh, PP5 inh)
COc1ccc(-c2c3c(=O)n(C)c(=O)n(C)c3cn2C2CCCCC2)cc1	pPAFAH FP inh 25
Cc1cc(C)cc(C(=O)OCC(=O)NC(=O)NC2CCCC2)c1	none (no result: Fh CTSL1 inh)
COc1ccccc1OCC(=O)NNC(=O)c1cccs1	none
CCOc1ccc(N2CC(C(=O)NNC(=O)c3ccc(Br)cc3)CC2=O)cc1 (configuration not stated)	none
NS(=O)(=O)c1cc(C(=O)OCC(=O)NC2CCCCCCC2)ccc1Cl	none (no result: pPAFAH FP inh, Fh CTSL1 inh, PP5 inh)
O=C(CCl)Nc1c2c(nn1-c1ccccc1)CSC2	Fh CTSL1 inh 79.7
CC(Oc1ccc(F)cc1)C(=O)Nc1ccccc1N1CCCCC1 (configuration not stated)	none
COc1ccc(NC(=O)N2CCCC2C(=O)NCc2cccs2)cc1 (configuration not stated)	none
O=C(COC(=O)CNC(=O)c1ccc(Cl)cc1Cl)Nc1ccc(N2CCOCC2)cc1	Fh CTSL1 inh 17.3
NC(=O)c1c(NC(=O)CSc2nnc(-c3ccco3)n2-c2ccccc2)sc2c1CCC2	pPAFAH FP inh 33
O=C(Nc1ccccc1)c1ccc(Br)c(S(=O)(=O)Nc2ccccn2)c1	none
Cc1ccc(S(=O)(=O)N2[C@@H](c3ccc(Br)cc3)C(C(=O)O)=CC[C@H]2c2ccc3c(c2)OCO3)cc1	PAFAH1B2 FP inh 72.1 (no result: Fh CTSL1 inh, PP5 inh)
CCN1C(=O)N/C(=C/c2cc(C)n(Cc3ccccc3)c2C)C1=O	PAFAH1B2 FP inh 82
CC(C)(CO)NC(=O)C12CC3CC(CC(Br)(C3)C1)C2	PAFAH1B2 FP inh 26.1
CCn1nnc2cc(C(=O)Nc3cc(OC)cc(OC)c3)ccc21	none
Cc1cccc(N2CCN(C(=O)N3CCOCC3)CC2)c1C	none
O=C(O)C/C(=C\c1cc2c(cc1Br)OCO2)c1nc2ccccc2s1	PAFAH1B2 FP inh 73
COc1ccc(CCn2c(C)cc(C(=O)CCl)c2C)cc1OC	Fh CTSL1 inh 43.6
COc1ccc(C(=O)OCC(=O)Nc2ccc(OC(F)F)cc2)c(OC)c1	pPAFAH FP inh 33, PAFAH2 FP inh 68
CCCCC(=O)NC(c1ccc(N(C)C)cc1)c1ccc2cccnc2c1O (configuration not stated)	pPAFAH FP inh 25.9
